What all share (assay): qHTS profiling for inhibitors of Plasmodium falciparum proliferation (AID 504749); note: nearly all actives have a fitted effect of over 60% in size
Settings in all cases: P. falciparum in erythrocytes, SYBR Green DNA, 72 h; series mostly up to 28.7 µM

Experiment [1] concerns HB3. An outline of the steps:
(§1)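 Quantitative HTS: compounds pinned into medium, infected erythrocytes added (0.3% parasitemia, 2.5% hematocrit), 72 h culture at 37 C under 5% CO2. Saponin/Triton lysis with SYBR Green I, overnight RT, then fluorescence read.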

Experiment [2] deals with ICS. An outline of the steps:
as §1

Experiment [3] deals with JCK. Summed up: as §1
For experiment [4], the system named is N140. An outline of the steps:
as §1

Experiment [5] concerns P93_24. An outline of the steps: as §1
Experiment [6] concerns P94_40. An outline of the steps:
as §1

For experiment [7], the system named is PAD. An outline of the steps: as §1
Experiment [8] relates to PC15. Summed up:
as §1

Experiment [9] concerns PC26. An outline of the steps:
as §1

Experiment [10] has as its system PC49. An outline of the steps: as §1

Records with an inconclusive call do not appear. The source made the active and inactive calls. Calls come from the whole dose curve; as a rule, active = well fitted inhibition curve with a large enough effect; inconclusive = small, poorly fitted or top-dose-only effect; inactive = flat fitted curve, though single readings scatter. Peptide text beside a SMILES is read from it.

Our source for the Potency values is PubChem BioAssay (NCATS).
Potency is the fitted concentration of half-maximal effect.

On to `CC(=O)Oc1c(C)cc(OCC(O)CNC(C)C)c(C)c1C` (stereo not given), for which the Potency entry in experiment [1], in experiment [2], in experiment [3], in [4], in experiment [5] and in [6] was “inactive” each time. The Potency result in experiment [7], in [8], in experiment [9] and in experiment [10] was “inactive” throughout.

Take `CC(=O)N[C@@H](CC(=O)O)C(=O)N[C@@H](CCC(=O)O)C(=O)O` (Ac-Asp-Glu-OH): the Potency result in experiment [1], in [2], in [3], in [4], in [5] and in [6] was “inactive” throughout. The Potency entry in experiment [7], in experiment [8], in experiment [9] and in experiment [10] was “inactive” in each case.

In the case of `CC[N+](C)(C)Cc1ccccc1Br`, the Potency result in experiment [1], in experiment [2], in [3], in [4], in experiment [5] and in experiment [6] was “inactive” throughout. The Potency entry in [7], in experiment [8], in [9] and in experiment [10] was “inactive” throughout.

With `CC(O)CO` (stereo not given), the Potency entry in experiment [1], in [2], in experiment [3], in experiment [4], in [5] and in [6] was “inactive” throughout. The Potency entry in experiment [7], in [8], in [9] and in [10] was “inactive” throughout.

On to `CC1=C(/C=C/C(C)=C/C=C/C(C)=C/C=C/C=C(C)/C=C/C=C(C)/C=C/C2=C(C)C(=O)CCC2(C)C)C(C)(C)CCC1=O`, for which the Potency result in experiment [1], in [2], in [3], in experiment [4], in experiment [5] and in [6] was “inactive” in each case. The Potency result in [7], in [8], in experiment [9] and in [10] was “inactive” in each case.

With `O=C(COc1ccc(Cl)cc1)OCCNC12CC3CC(CC(C3)C1)C2`, the Potency result in experiment [1], in experiment [2], in experiment [3], in experiment [4], in experiment [5] and in [6] was “inactive” throughout. The Potency entry in [7], in [8], in experiment [9] and in experiment [10] was “inactive” in each case.

Take `CC1=CCC(C(C)(C)O)CC1` (stereo not given): the Potency result in [1], in [2], in experiment [3], in experiment [4], in experiment [5] and in [6] was “inactive” in each case. The Potency result in experiment [7], in [8], in experiment [9] and in experiment [10] was “inactive” in each case.

`NC(=O)c1ncn(C2OC(CO)C(O)C2O)n1` (stereo not given): the Potency result in experiment [1], in experiment [2], in experiment [3], in [4], in experiment [5] and in [6] was “inactive” throughout. The Potency entry in experiment [7], in experiment [8], in experiment [9] and in [10] was “inactive” throughout.

`CCOC(C)=O`: the Potency result in [1], in experiment [2], in [3], in experiment [4], in [5] and in [6] was “inactive” each time. For the same compound, the Potency entry in experiment [7], in [8], in experiment [9] and in experiment [10] was “inactive” each time.

In the case of `Nc1ncnc2c1ncn2[C@@H]1O[C@H](COP(=O)(O)OP(=O)(O)OP(=O)(O)O)[C@@H](O)[C@H]1O`, the Potency entry in experiment [1], in experiment [2], in [3], in experiment [4], in experiment [5] and in [6] was “inactive” throughout. For the same compound, the Potency result in experiment [7], in experiment [8], in [9] and in experiment [10] was “inactive” each time.

Take `CC(C(=O)O)c1ccc(N2Cc3ccccc3C2=O)cc1` (stereo not given): the Potency entry in experiment [1], in experiment [2], in experiment [3], in experiment [4], in experiment [5] and in experiment [6] was “inactive” throughout. Further, the Potency result in [7], in experiment [8], in experiment [9] and in [10] was “inactive” in each case.

For the compound `CC1(C)S[C@@H]2[C@H](NC(=O)[C@@H](NC(=O)N3CCNC3=O)c3ccccc3)C(=O)N2[C@H]1C(=O)O`, the Potency result in [1], in experiment [2], in experiment [3], in [4], in experiment [5] and in [6] was “inactive” throughout. Besides, the Potency entry in [7], in [8], in [9] and in [10] was “inactive” throughout.

As to `Cc1cn([C@H]2C[C@H](O)[C@@H](CO)O2)c(=O)[nH]c1=O`, the Potency result in [1], in experiment [2], in experiment [3], in [4], in [5] and in experiment [6] was “inactive” each time. Further, the Potency result in experiment [7], in experiment [8], in experiment [9] and in [10] was “inactive” each time.

For `CC(NNC(=O)c1ccccc1)c1ccccc1` (stereo not given), the Potency result in [1], in experiment [2], in experiment [3], in [4], in experiment [5] and in [6] was “inactive” throughout. In addition, the Potency entry in [7], in experiment [8], in experiment [9] and in experiment [10] was “inactive” in each case.

With `C#CCOc1ccc2c(C)cc(=O)oc2c1`, the Potency entry in experiment [1], in experiment [2], in experiment [3], in experiment [4], in [5] and in experiment [6] was “inactive” each time. Also, the Potency result in experiment [7], in [8], in experiment [9] and in experiment [10] was “inactive” in each case.

With `C=C1C(=CC=C2CCC[C@@]3(C)[C@@H]2CC[C@H]3[C@H](C)CCCC(C)C)C[C@@H](O)C[C@@H]1O`, the Potency was 12.6 µM (active) in experiment [1], 12.6 µM (active) in experiment [2] and 14.1 µM (active) in experiment [4]. Further, the Potency result in [3] and in [9] was “inactive” throughout.

On to `CC1=C(/C=C/C(C)=C/C=C/C(C)=C/C=C/C=C(C)/C=C/C=C(C)/C=C/C2=C(C)CCCC2(C)C)C(C)(C)CCC1`, for which the Potency entry in [1], in [2], in experiment [3], in experiment [4], in experiment [5] and in experiment [6] was “inactive” in each case. Also, the Potency result in experiment [7], in experiment [8], in experiment [9] and in experiment [10] was “inactive” in each case.

In the case of `C[C@H]1C[C@H]2[C@@H]3CCC4=CC(=O)C=C[C@]4(C)[C@@]3(F)[C@@H](O)C[C@]2(C)[C@@]1(O)C(=O)CO`, the Potency entry in experiment [1], in [2], in [3], in experiment [4], in experiment [5] and in [6] was “inactive” throughout. Further, the Potency entry in experiment [7], in [8], in experiment [9] and in experiment [10] was “inactive” in each case.
